Source: the supplement of paper PMC8728848
Only a selection was taken, and the strongest signals are over-represented in it overall.

Tests used:
Experiment in all cases: glycan array binding signal (z-score within array); higher = stronger binding
Details in all cases: glycan notation: IUPAC condensed, linker removed
[1] = target: Fuc(a1-2)Gal(b1-3)[Fuc(a1-4)]GlcNAc
Outline: (§1)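 Glycan array binding is given as a within-array Z-score, which can be read as non-binding when negative. The arrays, 3228 of them, came from the Consortium for Functional Glycomics database and were retained only where the protein sequence was available. Z-scores were averaged across arrays of the same protein sequence at different concentrations or buffers and across linkers.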

Fuc(a1-2)[Gal(a1-3)]Gal = target: Fuc(a1-2)[Gal(a1-3)]Gal
Outline: as §1

[2] = target: Fuc(a1-2)[Gal(a1-3)]Gal(b1-4)Glc
Outline: as §1

[3] = target: Fuc(a1-2)[GalNAc(a1-3)]Gal(b1-3)GalNAc(a1-3)[Fuc(a1-2)]Gal(b1-4)GlcNAc
Outline: as §1

[4] = target: Fuc(a1-2)[GalNAc(a1-3)]Gal(b1-3)GalNAc(b1-3)Gal(a1-4)Gal(b1-4)Glc
Outline: as §1

[5] = target: Fuc(a1-2)[GalNAc(a1-3)]Gal(b1-3)GlcNAc(b1-2)Man(a1-3)[Fuc(a1-2)[GalNAc(a1-3)]Gal(b1-3)GlcNAc(b1-2)Man(a1-6)]Man(b1-4)GlcNAc(b1-4)[Fuc(a1-6)]GlcNAc
Outline: as §1

[6] = target: Fuc(a1-2)[GalNAc(a1-3)]Gal(b1-4)GlcNAc(b1-6)GalNAc
Outline: as §1

Gal(a1-3)Gal(b1-3)GlcNAc = target: Gal(a1-3)Gal(b1-3)GlcNAc
Outline: as §1

Gal(a1-3)Gal(b1-4)Glc = target: Gal(a1-3)Gal(b1-4)Glc
Outline: as §1

[7] = target: Gal(a1-3)Gal(b1-4)GlcNAc(b1-2)Man(a1-3)[Gal(a1-3)Gal(b1-4)GlcNAc(b1-2)Man(a1-6)]Man(b1-4)GlcNAc(b1-4)GlcNAc
Outline: as §1

[8] = target: Gal(a1-3)Gal(b1-4)[Fuc(a1-3)]GlcNAc(b1-2)Man(a1-3)[Gal(a1-3)Gal(b1-4)[Fuc(a1-3)]GlcNAc(b1-2)Man(a1-6)]Man(b1-4)GlcNAc(b1-4)GlcNAc
Outline: as §1

Gal(a1-3)GalNAc = target: Gal(a1-3)GalNAc
Outline: as §1

[9] = target: Gal(a1-3)[Gal(a1-4)]Gal(b1-4)GlcNAc
Outline: as §1

[10] = target: Gal(a1-4)Gal(b1-4)GlcNAc(b1-2)Man(a1-3)[Gal(a1-4)Gal(b1-4)GlcNAc(b1-2)Man(a1-6)]Man(b1-4)GlcNAc(b1-4)GlcNAc
Outline: as §1

[11] = target: Gal(a1-4)Gal(b1-4)GlcNAc(b1-3)Gal(b1-4)Glc
Outline: as §1

Gal(b1-3)Gal(b1-4)GlcNAc = target: Gal(b1-3)Gal(b1-4)GlcNAc
Outline: as §1

Gal(b1-3)GlcNAc = target: Gal(b1-3)GlcNAc
Outline: as §1

[12] = target: Gal(b1-3)GlcNAc(b1-3)Gal(b1-4)GlcNAc
Outline: as §1

[13] = target: Gal(b1-3)GlcNAc(b1-3)Gal(b1-4)[Fuc(a1-3)]GlcNAc(b1-6)[Gal(b1-3)GlcNAc(b1-3)]Gal(b1-4)Glc
Outline: as §1

[14] = target: Gal(b1-3)[Fuc(a1-4)]GlcNAc(b1-2)Man(a1-3)[Gal(b1-3)[Fuc(a1-4)]GlcNAc(b1-2)Man(a1-6)]Man(b1-4)GlcNAc(b1-4)[Fuc(a1-6)]GlcNAc
Outline: as §1

Gal(b1-4)Glc6S = target: Gal(b1-4)Glc6S
Outline: as §1

[15] = target: Gal(b1-4)GlcNAc(a1-6)Gal(b1-4)GlcNAc
Outline: as §1

[16] = target: Gal(b1-4)GlcNAc(b1-2)Man(a1-3)[Gal(b1-4)GlcNAc(b1-2)Man(a1-6)]Man(b1-4)GlcNAc(b1-4)GlcNAc
Outline: as §1

[17] = target: Gal(b1-4)GlcNAc(b1-2)[Gal(b1-4)GlcNAc(b1-4)]Man(a1-3)[Gal(b1-4)GlcNAc(b1-2)[Gal(b1-4)GlcNAc(b1-6)]Man(a1-6)]Man(b1-4)GlcNAc(b1-4)GlcNAc
Outline: as §1

[18] = target: Gal(b1-4)GlcNAc(b1-3)Gal(b1-3)GalNAc
Outline: as §1

[19] = target: Gal(b1-4)GlcNAc(b1-3)Gal(b1-4)GlcNAc(b1-2)Man(a1-3)[Gal(b1-4)GlcNAc(b1-3)Gal(b1-4)GlcNAc(b1-2)Man(a1-6)]Man(b1-4)GlcNAc(b1-4)GlcNAc
Outline: as §1

[20] = target: Gal(b1-4)GlcNAc(b1-3)Gal(b1-4)GlcNAc(b1-2)[Gal(b1-4)GlcNAc(b1-3)Gal(b1-4)GlcNAc(b1-6)]Man(a1-6)[Gal(b1-4)GlcNAc(b1-3)Gal(b1-4)GlcNAc(b1-2)Man(a1-3)]Man(b1-4)GlcNAc(b1-4)[Fuc(a1-6)]GlcNAc
Outline: as §1

B1: PX14375C-bth-509-28-509 (Bacteroides thetaiotaomicron) (protein)
chain: RSPQGQFTEDDNPNALVNGKIYNVYTMMRSFDITAGTPAIAIHYLRSEDSEKGSIPSDGSDVAEMYDDFLYTPTNGLLGSYWGKNYAIIYQCNDILDAIAEKETAGQTETEDIINKGEASFFRAYCYFNLVRAFGEVPLVTYKINDASEANIPKTTADKIYEQIDTDLKTAEESLPETWSTEYTGRLTWGAARSLHARTYMMRSDWDNMYKASTDVINKGLYNLKTPYNEIFTDDGENSGGSIFELQCTATAALPQSDVIGSQFCEVQGVRGAGQWDLGWGWHMATQLMADAYETGDPRKNATLLYFRKTDDEPITPENTNEPYGESPISPAMGAYFNKKAYTDPALRKEYTNKGFWVNIRLIRYSDVVLMAAEAANEKNIPGEAVDYLEMVRARARGTNTNILPKITTNDQGELREAIRHERRVELGLEPDRFYDLVRWGIASEVLHAAGKVNYQDKNALLPLPQSEIDKSKGVLVQNPDY
- glycan array binding signal (z-score) [1]: -0.397
- glycan array binding signal (z-score) (Fuc(a1-2)[Gal(a1-3)]Gal): -0.193
- glycan array binding signal (z-score) [2]: 0.04
- glycan array binding signal (z-score) [3]: -0.112
- glycan array binding signal (z-score) [4]: -0.355
- glycan array binding signal (z-score) [5]: -0.19
- glycan array binding signal (z-score) [6]: 3.04
- glycan array binding signal (z-score) (Gal(a1-3)Gal(b1-3)GlcNAc): -0.256
- glycan array binding signal (z-score) (Gal(a1-3)Gal(b1-4)Glc): -0.196
- glycan array binding signal (z-score) [7]: 0.762
- glycan array binding signal (z-score) [8]: 1.41
- glycan array binding signal (z-score) (Gal(a1-3)GalNAc): -0.254
- glycan array binding signal (z-score) [9]: 2.55
- glycan array binding signal (z-score) [10]: -0.374
- glycan array binding signal (z-score) [11]: -0.341
- glycan array binding signal (z-score) (Gal(b1-3)Gal(b1-4)GlcNAc): -0.316
- glycan array binding signal (z-score) (Gal(b1-3)GlcNAc): -0.186
- glycan array binding signal (z-score) [12]: -0.144
- glycan array binding signal (z-score) [13]: -0.581
- glycan array binding signal (z-score) [14]: 0.351
- glycan array binding signal (z-score) (Gal(b1-4)Glc6S): 0.533
- glycan array binding signal (z-score) [15]: -0.071
- glycan array binding signal (z-score) [16]: 6.16
- glycan array binding signal (z-score) [17]: 1.28
- glycan array binding signal (z-score) [18]: -0.287
- glycan array binding signal (z-score) [19]: 4.35
- glycan array binding signal (z-score) [20]: 12.3
